# Source: publication PMC12820563, “FoxP3 forms a head-to-head dimer in vivo and stabilizes its multimerization on adjacent microsatellites”
# The full ranking holds about 16,000 sequences; the median of “rpm ratio (pull-down/input)” is about 0.94, and the highest 2% start at about 1.7. What follows is part of a selection rich in the highest values, with near analogues and random picks from the rest.
# Target: T1, MBP-FoxP1dN (Mus musculus, UniProt P58462 326-579)
# T1 sequence: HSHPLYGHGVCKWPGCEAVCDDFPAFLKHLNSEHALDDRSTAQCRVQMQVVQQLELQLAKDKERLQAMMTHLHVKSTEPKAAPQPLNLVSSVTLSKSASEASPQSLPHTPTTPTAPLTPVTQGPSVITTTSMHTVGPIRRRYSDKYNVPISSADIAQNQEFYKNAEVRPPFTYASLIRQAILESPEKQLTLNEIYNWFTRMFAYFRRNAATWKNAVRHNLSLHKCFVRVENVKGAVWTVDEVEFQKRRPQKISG
# Test: PD-seq (MBP pull-down with sequencing); 20 mM Tris-HCl pH 7.5, 100 mM NaCl, 1.5 mM MgCl2, 0.4 uM protein, 0.1 uM dsDNA library, 30 min, room temperature, amylose pull-down; high values mean tight binding
# Conditions: protein: recombinant; tags: His6-MBP; chain copies: 2; dsDNA, one strand shown
# In short: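 Mouse FoxP3 or FoxP1 fragment lacking the N-terminus, His6-MBP-tagged and expressed in E. coli, was incubated at 0.4 µM with 0.1 µM Klenow-filled degenerate double-stranded DNA library for 30 min at room temperature in Tris pH 7.5 buffer with NaCl and MgCl2. Complexes captured on amylose resin were washed three times and their DNA sequenced on Illumina. Binding is reads-per-million enrichment of pull-down over input, replicates pooled.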
row,Sequence,binding signal
1,GATGATTGTTCTCCCAGCTGATGAATTATGTTCTTCGAGTAAACAAATTTTCCTAATCTTTCTGTTCAAGCGCCATCTAC,1.15 RPM ratio (pull-down/input)
2,GATGATTGTTCTCCCAGCTGATGAATTATATTTATCGAGTAAACAAATTTTCCTAATCTTTCTGTTCAAGCGCCATCTAC,2.43 RPM ratio (pull-down/input)
3,GATGATTGTTCTCCCAGCTGATGAATTACTGATATCGAGTAAACAAATTTTCCTAATCTTTCTGTTCAAGCGCCATCTAC,1.18 RPM ratio (pull-down/input)
4,GATGATTGTTCTCCCAGCTGATGAATTTGTTTTGTCGAGTAAACAAATTTTCCTAATCTTTCTGTTCAAGCGCCATCTAC,2.33 RPM ratio (pull-down/input)
5,GATGATTGTTCTCCCAGCTGATGAATTCTTTGCATCGAGTAAACAAATTTTCCTAATCTTTCTGTTCAAGCGCCATCTAC,1.26 RPM ratio (pull-down/input)
6,GATGATTGTTCTCCCAGCTGATGAATTTTTGGTGTCGAGTAAACAAATTTTCCTAATCTTTCTGTTCAAGCGCCATCTAC,0.926 RPM ratio (pull-down/input)
7,GATGATTGTTCTCCCAGCTGATGAATTTTTTTGGTCGAGTAAACAAATTTTCCTAATCTTTCTGTTCAAGCGCCATCTAC,0.952 RPM ratio (pull-down/input)
8,GATGATTGTTCTCCCAGCTGATGAATTGTTGCACTCGAGTAAACAAATTTTCCTAATCTTTCTGTTCAAGCGCCATCTAC,1.76 RPM ratio (pull-down/input)
9,GATGATTGTTCTCCCAGCTGATGAATTACAATTGTCGAGTAAACAAATTTTCCTAATCTTTCTGTTCAAGCGCCATCTAC,1.4 RPM ratio (pull-down/input)
10,GATGATTGTTCTCCCAGCTGATGAATTTTTTACGTCGAGTAAACAAATTTTCCTAATCTTTCTGTTCAAGCGCCATCTAC,0.984 RPM ratio (pull-down/input)
11,GATGATTGTTCTCCCAGCTGATGAATTTGTAAAATCGAGTAAACAAATTTTCCTAATCTTTCTGTTCAAGCGCCATCTAC,1.24 RPM ratio (pull-down/input)
12,GATGATTGTTCTCCCAGCTGATGAATTGCATCTTTCGAGTAAACAAATTTTCCTAATCTTTCTGTTCAAGCGCCATCTAC,1.83 RPM ratio (pull-down/input)
13,GATGATTGTTCTCCCAGCTGATGAATTATGACTGTCGAGTAAACAAATTTTCCTAATCTTTCTGTTCAAGCGCCATCTAC,0.934 RPM ratio (pull-down/input)
14,GATGATTGTTCTCCCAGCTGATGAATTGGCACAATCGAGTAAACAAATTTTCCTAATCTTTCTGTTCAAGCGCCATCTAC,1.34 RPM ratio (pull-down/input)
15,GATGATTGTTCTCCCAGCTGATGAATTCTTATTGTCGAGTAAACAAATTTTCCTAATCTTTCTGTTCAAGCGCCATCTAC,2.49 RPM ratio (pull-down/input)
16,GATGATTGTTCTCCCAGCTGATGAATTGCTGTTTTCGAGTAAACAAATTTTCCTAATCTTTCTGTTCAAGCGCCATCTAC,2.45 RPM ratio (pull-down/input)
17,GATGATTGTTCTCCCAGCTGATGAATTATTGTAATCGAGTAAACAAATTTTCCTAATCTTTCTGTTCAAGCGCCATCTAC,1.91 RPM ratio (pull-down/input)
18,GATGATTGTTCTCCCAGCTGATGAATTCTATACATCGAGTAAACAAATTTTCCTAATCTTTCTGTTCAAGCGCCATCTAC,1.08 RPM ratio (pull-down/input)
19,GATGATTGTTCTCCCAGCTGATGAATTTGGTATATCGAGTAAACAAATTTTCCTAATCTTTCTGTTCAAGCGCCATCTAC,1.23 RPM ratio (pull-down/input)
20,GATGATTGTTCTCCCAGCTGATGAATTCCCGCTTTCGAGTAAACAAATTTTCCTAATCTTTCTGTTCAAGCGCCATCTAC,0.937 RPM ratio (pull-down/input)
21,GATGATTGTTCTCCCAGCTGATGAATTTGTTTGATCGAGTAAACAAATTTTCCTAATCTTTCTGTTCAAGCGCCATCTAC,1.47 RPM ratio (pull-down/input)

row,Sequence,binding signal
1,GATGATTGTTCTCCCAGCTGATGAATTAATCTAATCGAGTAAACAAATTTTCCTAATCTTTCTGTTCAAGCGCCATCTAC,1.1 RPM ratio (pull-down/input)
2,GATGATTGTTCTCCCAGCTGATGAATTTCAATAATCGAGTAAACAAATTTTCCTAATCTTTCTGTTCAAGCGCCATCTAC,1.31 RPM ratio (pull-down/input)
3,GATGATTGTTCTCCCAGCTGATGAATTTGGGGTGTCGAGTAAACAAATTTTCCTAATCTTTCTGTTCAAGCGCCATCTAC,0.832 RPM ratio (pull-down/input)
4,GATGATTGTTCTCCCAGCTGATGAATTTCCTGCGTCGAGTAAACAAATTTTCCTAATCTTTCTGTTCAAGCGCCATCTAC,0.938 RPM ratio (pull-down/input)
5,GATGATTGTTCTCCCAGCTGATGAATTTCCGTCGTCGAGTAAACAAATTTTCCTAATCTTTCTGTTCAAGCGCCATCTAC,0.841 RPM ratio (pull-down/input)
6,GATGATTGTTCTCCCAGCTGATGAATTGCAAACATCGAGTAAACAAATTTTCCTAATCTTTCTGTTCAAGCGCCATCTAC,2.29 RPM ratio (pull-down/input)
7,GATGATTGTTCTCCCAGCTGATGAATTTCTGTTGTCGAGTAAACAAATTTTCCTAATCTTTCTGTTCAAGCGCCATCTAC,2.16 RPM ratio (pull-down/input)
8,GATGATTGTTCTCCCAGCTGATGAATTATTTAAATCGAGTAAACAAATTTTCCTAATCTTTCTGTTCAAGCGCCATCTAC,1.24 RPM ratio (pull-down/input)
9,GATGATTGTTCTCCCAGCTGATGAATTTTTTATTTCGAGTAAACAAATTTTCCTAATCTTTCTGTTCAAGCGCCATCTAC,1.04 RPM ratio (pull-down/input)
10,GATGATTGTTCTCCCAGCTGATGAATTTTAGTTTTCGAGTAAACAAATTTTCCTAATCTTTCTGTTCAAGCGCCATCTAC,1.4 RPM ratio (pull-down/input)
11,GATGATTGTTCTCCCAGCTGATGAATTCCAACTTTCGAGTAAACAAATTTTCCTAATCTTTCTGTTCAAGCGCCATCTAC,0.884 RPM ratio (pull-down/input)
12,GATGATTGTTCTCCCAGCTGATGAATTAAACAAATCGAGTAAACAAATTTTCCTAATCTTTCTGTTCAAGCGCCATCTAC,2.02 RPM ratio (pull-down/input)
13,GATGATTGTTCTCCCAGCTGATGAATTGGGGCAATCGAGTAAACAAATTTTCCTAATCTTTCTGTTCAAGCGCCATCTAC,1.01 RPM ratio (pull-down/input)
14,GATGATTGTTCTCCCAGCTGATGAATTATTTCTGTCGAGTAAACAAATTTTCCTAATCTTTCTGTTCAAGCGCCATCTAC,1.11 RPM ratio (pull-down/input)
15,GATGATTGTTCTCCCAGCTGATGAATTATATTTGTCGAGTAAACAAATTTTCCTAATCTTTCTGTTCAAGCGCCATCTAC,2.29 RPM ratio (pull-down/input)
16,GATGATTGTTCTCCCAGCTGATGAATTCTCTTTGTCGAGTAAACAAATTTTCCTAATCTTTCTGTTCAAGCGCCATCTAC,0.834 RPM ratio (pull-down/input)
17,GATGATTGTTCTCCCAGCTGATGAATTGCAACCATCGAGTAAACAAATTTTCCTAATCTTTCTGTTCAAGCGCCATCTAC,1.45 RPM ratio (pull-down/input)
18,GATGATTGTTCTCCCAGCTGATGAATTGTTGACGTCGAGTAAACAAATTTTCCTAATCTTTCTGTTCAAGCGCCATCTAC,2.22 RPM ratio (pull-down/input)
19,GATGATTGTTCTCCCAGCTGATGAATTACAAATGTCGAGTAAACAAATTTTCCTAATCTTTCTGTTCAAGCGCCATCTAC,1.44 RPM ratio (pull-down/input)
20,GATGATTGTTCTCCCAGCTGATGAATTGATAGCTTCGAGTAAACAAATTTTCCTAATCTTTCTGTTCAAGCGCCATCTAC,0.923 RPM ratio (pull-down/input)
21,GATGATTGTTCTCCCAGCTGATGAATTTATTTAGTCGAGTAAACAAATTTTCCTAATCTTTCTGTTCAAGCGCCATCTAC,1.76 RPM ratio (pull-down/input)

row,Sequence,binding signal
1,GATGATTGTTCTCCCAGCTGATGAATTATTCTGATCGAGTAAACAAATTTTCCTAATCTTTCTGTTCAAGCGCCATCTAC,0.97 RPM ratio (pull-down/input)
2,GATGATTGTTCTCCCAGCTGATGAATTTCTATTATCGAGTAAACAAATTTTCCTAATCTTTCTGTTCAAGCGCCATCTAC,1.48 RPM ratio (pull-down/input)
3,GATGATTGTTCTCCCAGCTGATGAATTGGTATTTTCGAGTAAACAAATTTTCCTAATCTTTCTGTTCAAGCGCCATCTAC,2.46 RPM ratio (pull-down/input)
4,GATGATTGTTCTCCCAGCTGATGAATTTTTACAATCGAGTAAACAAATTTTCCTAATCTTTCTGTTCAAGCGCCATCTAC,1.23 RPM ratio (pull-down/input)
5,GATGATTGTTCTCCCAGCTGATGAATTCCACAGTTCGAGTAAACAAATTTTCCTAATCTTTCTGTTCAAGCGCCATCTAC,0.831 RPM ratio (pull-down/input)
6,GATGATTGTTCTCCCAGCTGATGAATTAAACTCTTCGAGTAAACAAATTTTCCTAATCTTTCTGTTCAAGCGCCATCTAC,0.825 RPM ratio (pull-down/input)
7,GATGATTGTTCTCCCAGCTGATGAATTTATGTAATCGAGTAAACAAATTTTCCTAATCTTTCTGTTCAAGCGCCATCTAC,1.95 RPM ratio (pull-down/input)
8,GATGATTGTTCTCCCAGCTGATGAATTGCCCAGTTCGAGTAAACAAATTTTCCTAATCTTTCTGTTCAAGCGCCATCTAC,0.931 RPM ratio (pull-down/input)
9,GATGATTGTTCTCCCAGCTGATGAATTTACCATCTCGAGTAAACAAATTTTCCTAATCTTTCTGTTCAAGCGCCATCTAC,1.19 RPM ratio (pull-down/input)
10,GATGATTGTTCTCCCAGCTGATGAATTGTTTTTCTCGAGTAAACAAATTTTCCTAATCTTTCTGTTCAAGCGCCATCTAC,2.22 RPM ratio (pull-down/input)
11,GATGATTGTTCTCCCAGCTGATGAATTATCTTGGTCGAGTAAACAAATTTTCCTAATCTTTCTGTTCAAGCGCCATCTAC,0.937 RPM ratio (pull-down/input)
12,GATGATTGTTCTCCCAGCTGATGAATTAAAGAGTTCGAGTAAACAAATTTTCCTAATCTTTCTGTTCAAGCGCCATCTAC,0.941 RPM ratio (pull-down/input)
13,GATGATTGTTCTCCCAGCTGATGAATTGACGTAATCGAGTAAACAAATTTTCCTAATCTTTCTGTTCAAGCGCCATCTAC,1.75 RPM ratio (pull-down/input)
14,GATGATTGTTCTCCCAGCTGATGAATTATGTTCATCGAGTAAACAAATTTTCCTAATCTTTCTGTTCAAGCGCCATCTAC,1.04 RPM ratio (pull-down/input)
15,GATGATTGTTCTCCCAGCTGATGAATTGAAAATCTCGAGTAAACAAATTTTCCTAATCTTTCTGTTCAAGCGCCATCTAC,0.791 RPM ratio (pull-down/input)
16,GATGATTGTTCTCCCAGCTGATGAATTGCTCGAGTCGAGTAAACAAATTTTCCTAATCTTTCTGTTCAAGCGCCATCTAC,0.899 RPM ratio (pull-down/input)
17,GATGATTGTTCTCCCAGCTGATGAATTTTAGAGCTCGAGTAAACAAATTTTCCTAATCTTTCTGTTCAAGCGCCATCTAC,0.77 RPM ratio (pull-down/input)
18,GATGATTGTTCTCCCAGCTGATGAATTGTCACAGTCGAGTAAACAAATTTTCCTAATCTTTCTGTTCAAGCGCCATCTAC,1.08 RPM ratio (pull-down/input)
19,GATGATTGTTCTCCCAGCTGATGAATTTGACGTATCGAGTAAACAAATTTTCCTAATCTTTCTGTTCAAGCGCCATCTAC,0.962 RPM ratio (pull-down/input)
20,GATGATTGTTCTCCCAGCTGATGAATTTCGGCTGTCGAGTAAACAAATTTTCCTAATCTTTCTGTTCAAGCGCCATCTAC,0.82 RPM ratio (pull-down/input)
21,GATGATTGTTCTCCCAGCTGATGAATTGATGACCTCGAGTAAACAAATTTTCCTAATCTTTCTGTTCAAGCGCCATCTAC,1.02 RPM ratio (pull-down/input)
